# AI-2 QS modul: modulates the Vibrio harveyi AI-2 quorum sensing system | Vibrio harveyi JMH597 AI-2 luminescence/OD600 ratio, 9 h; stronger effect = lower value; strain lacks LuxN and CqsS sensors; 0 = neutral-control median | activity change, % at 7.5 µM | 0.4% of 300,000 active | AID 2094; in the data active means activity change below about -75%, passing the limit was not always enough; inconclusive means no clear call, values can overlap the other calls;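 further: luminescence divided by OD600 gain over 9 h not by final OD600 alone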
# Hsp70 activator: transcriptional activators of Hsp70; HeLa Hsp70 promoter luciferase reporter, luminescence; scaled: vehicle 0, proteasome-inhibitor control 100%; activation, % at 10 µM; 0.04% of 200,000 active; AID 1203;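 active means activation above the mean across all tested compounds plus 3 SD, cutoff set per campaign, cut at about 5.5% in these data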;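 further: 100% = MG132 at 30 µM as the positive control and 0% = DMSO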
# S1P4 ag: activates the human S1P4 receptor; activation, % at 4.98 µM; S1P4-expressing cell line, agonist reporter assay; AID 1509; 0.35% of 220,000 active; O95977; in the data active means activation above about 11%;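 further: 0% = DMSO vehicle and 100% = reference agonist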
# S1P4 antag: human S1P4 receptor antagonism; inhibition, % at 4.98 µM; 0.26% of 220,000 active; O95977; S1P4-expressing cells, antagonist mode, reporter read-out; in the data active means inhibition above about 29%;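 further: 0% = wells stimulated with agonist and 100% = vehicle wells without agonist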
# S1P3 antag: antagonists of human S1P3 receptor; CHO S1P3 NFAT-BLA reporter, FRET fluorescence, antagonist mode; inhibition, % at 4.98 µM; 0.27% of 170,000 active;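 active means inhibition above the plate cutoff, the mean inhibition of test wells on that plate plus 3 SD, cut at about 28% in these data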;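 further: cells challenged with S1P at its EC80 of 0.8 µM; blue over green emission ratio from cleaved BLA substrate after 4 h stimulation; 0% = S1P-stimulated wells and 100% = unstimulated DMSO-only wells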
# Target sequence (Q99500 whole entry, looked up): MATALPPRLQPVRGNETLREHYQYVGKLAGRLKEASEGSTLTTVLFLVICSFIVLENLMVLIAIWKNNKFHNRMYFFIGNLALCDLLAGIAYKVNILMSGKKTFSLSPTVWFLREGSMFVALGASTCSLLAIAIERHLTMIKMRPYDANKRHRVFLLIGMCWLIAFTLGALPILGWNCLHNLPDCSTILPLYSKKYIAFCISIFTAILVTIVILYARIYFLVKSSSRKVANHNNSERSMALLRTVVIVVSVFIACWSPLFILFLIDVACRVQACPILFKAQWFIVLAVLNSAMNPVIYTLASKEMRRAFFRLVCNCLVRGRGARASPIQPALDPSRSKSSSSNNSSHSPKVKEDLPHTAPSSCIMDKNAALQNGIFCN
# * = called active by the depositor; ? = inconclusive; . = no result shown. Only some compounds are listed: those with a hit (about 0.97% of all), similar ones and a draw of the others.
SMILES,AI-2 QS modul,Hsp70 activator,S1P4 ag,S1P4 antag,S1P3 antag
CCc1nc2ccccc2n1CC(=O)OCC(=O)N(CC(C)C)c1c(N)n(Cc2ccccc2)c(=O)[nH]c1=O,26,.,.,.,.
COc1ccc(N(C)C(=O)C2CCCN2S(=O)(=O)c2cccc3nsnc23)c(OC)c1 (stereo not drawn),-4,.,.,.,.
Cc1ccc(C(=O)NCC#N)cc1,21,0,1,5,3
CCc1ccccc1NC1c2ccccc2C(=O)N1Cc1ccco1 (stereo not drawn),3,0,0,-27,75*
CCC(=O)NC(c1ccc(Cl)cc1Cl)c1ccc2cccnc2c1O (stereo not drawn),31,.,.,.,.
COCCOC(=O)c1[nH]c2c(c1C)C(=O)CC(c1ccco1)C2 (stereo not drawn),30,0,-2,8,17
Cc1ccc(S(=O)(=O)Nc2nc(-c3ccc(F)cc3)cs2)cc1,-92*,.,1,-4,1
CCCn1c(Nc2nc3ccccc3n2C)nc2ccccc21,18,1,1,5,58*
Cc1ccc(S(=O)(=O)CC(=O)c2ccccc2)cc1,-79*,0,-2,-4,.
COc1ccc(S(=O)(=O)Nc2cc(C)ccn2)cc1OC,24,0,0,-6,115*
CC(=O)c1ccc(OCCNS(=O)(=O)c2ccc(-n3cnnn3)cc2)cc1,27,.,.,.,.
COc1ccc(NC(=S)N(CCCOC(C)C)C2CCN(C(C)=O)CC2)cc1Cl,16,.,.,.,.
CCOC(=O)c1cc2c(=O)n3ccccc3nc2n(CC2CCCO2)c1=NC(C)=O (stereo not drawn),-4,0,18*,-23,.
CCOc1ccc(NC(=O)CN(C)Cc2cc(=O)n3c(-c4ccccc4)csc3n2)cc1OCC,0,0,0,-8,-4
COc1cccc(C(=O)O/N=C(\N)Cc2ccc(Cl)cc2)c1,-92*,0,0,-5,4
Cc1cccc(NC2=C/C(=N/S(=O)(=O)c3cccs3)c3ccccc3C2=O)c1,.,0,6,-3,-8
NC(=S)Nc1cccc2cc3ccccc3cc12,-80*,0,1,-5,.
COc1ccccc1S(=O)(=O)Cc1ccc(C(=O)NCc2ccccc2)o1,12,.,.,.,.
Cc1c(C(=O)OCCOC(C)C)[nH]c2c1C(=O)CC(c1ccco1)C2 (stereo not drawn),11,1,-1,15,54*
COc1ccc(CC(=O)Oc2ccc(C)cc2Br)cc1S(=O)(=O)N1CCOCC1,6,.,.,.,.
O=C(CN1CCN(CC(=O)Nc2ccccc2Cl)CC1)Nc1ccc2c(c1)OCCO2,26,0,1,-17,-44
CCCCOc1ccc(S(=O)(=O)Nc2cc(OC)ccc2OC)cc1,20,0,-2,-4,55*
Cc1ccsc1C(=O)Nc1nnc(-c2ccco2)o1,-127*,0,1,-5,0
O=c1cc(-c2c(F)c(F)c(F)c(F)c2F)oc2c(F)c(F)c(F)c(F)c12,-78*,0,-3,15,.
O=C(Nc1ccccn1)c1cc2ccccc2cc1O,19,.,.,.,.
SMILES,AI-2 QS modul,Hsp70 activator,S1P4 ag,S1P4 antag,S1P3 antag
NS(=O)(=O)c1ccc(Nc2c([N+](=O)[O-])cncc2[N+](=O)[O-])cc1,-93*,.,.,.,.
Cc1ccc(C#CC[N+]2(CC#Cc3ccc(C)cc3)CCCCC2)cc1,18,0,1,-13,-9
O=C(CC1CC2CCC1C2)OCC(=O)c1c[nH]c2ccccc12 (stereo not drawn),-84*,0,0,-14,.
O=C(CO/N=C/c1ccc(Cl)cc1Cl)NNC(=O)c1ccc(Cl)cc1Cl,-88*,.,-1,7,2
O=c1[nH]cc(F)c(=O)[nH]1,-88*,0,2,-6,-15
CN(CC(=O)Nc1ccc(Cl)c(C(F)(F)F)c1)C(=O)C1(c2ccccc2)CC1,1,.,.,.,.
Clc1ccc(CSc2nnc(-c3c[nH]c4ccccc34)o2)cc1,-77*,0,0,-2,.
Cc1ccc(NC(=O)/C(C#N)=N/Nc2ccc(C(=O)O)cc2)c(C)c1,31,.,-1,14,-11
O=C(O)c1ccc(N/N=C/c2cccc(C(F)(F)F)c2)cc1,-93*,.,.,.,.
c1ccc(-n2cnc3ccccc32)nc1,20,.,.,.,.
CC(C)(C)S(=O)(=O)c1cnc(-c2ccc(Cl)cc2)nc1N,-6,.,1,10,-9
Nc1nn(-c2cccc(F)n2)cc1-c1ccccc1,5,0,1,-12,-2
CCN1C(=O)[C@@H]2[C@@H](c3ccc(SC4CCCCC4)cc3)N3CCC[C@@]3(C(=O)OC)[C@@H]2C1=O,7,.,.,.,.
O=S(=O)(Cc1ccccc1)NCc1ccccn1,6,0,-1,-5,103*
CN(CC(=O)Nc1ccccc1Cl)C(=O)COC(=O)c1ccc(Cl)cc1[N+](=O)[O-],-94*,.,.,.,.
CCCCCCC1CC(C)(C(=O)CNc2nncs2)OC1=O (stereo not drawn),-76*,0,-1,-12,6
CCn1cc(C(=O)N[C@H](C(=O)NCCCn2ccnc2)C(C)C)c(=O)c2cc3c(cc21)OCO3,16,.,.,.,.
O=C(Nc1ccc(S(=O)(=O)Nc2ccccn2)cc1)c1cccc(Br)c1,-81*,.,.,.,.
O=C(Nc1ccc2[nH]c(=O)[nH]c2c1)c1c(F)c(F)c(F)c(F)c1F,25,0,0,1,-17
Cc1ccc(Nc2ncccc2C(=O)O)cc1C,-79*,0,-1,-20,-24
Cc1cccc(OCc2nnc(SCC(=O)N3CCCCC3)o2)c1,25,.,.,.,.
COc1ccc(OCC(=O)Nc2ccc3c(c2)nc(CCN2CCOCC2)n3C)cc1,28,0,-1,-4,-38
CCN(CC)c1ccc(/C=N/NC(=O)c2cc(C)nc3ccccc23)cc1,10,.,3,-5,14
O=C(N/N=C\c1ccc([N+](=O)[O-])s1)C1COc2ccccc2O1 (stereo not drawn),-86*,.,.,.,.
O=C(Nc1ccc([N+](=O)[O-])cn1)c1ccc(Br)o1,32,0,1,-12,-16
SMILES,AI-2 QS modul,Hsp70 activator,S1P4 ag,S1P4 antag,S1P3 antag
CCNc1nc(NCC)nc(N/N=C/c2ccc([N+](=O)[O-])o2)n1,-158*,0,0,-8,.
COc1ccc(C2CC(c3ccc4ccccc4c3)=NN2C(=O)CNC2CCCCC2)cc1 (stereo not drawn),15,0,-1,5,-11
CC(C)(C)Cc1nnc(NC(=O)CN2C(=O)c3ccccc3C2=O)s1,13,0,-2,3,-7
O=C(O)/C=C/C(=O)c1ccc2c(c1)CCc1ccccc1-2,-89*,.,.,.,.
Cc1ncc(C[n+]2ccc(C)c(C)c2)c(N)n1,37,.,.,.,.
CCN1CCN(C(c2ccc(C(F)(F)F)cc2)c2ccc3cccnc3c2O)CC1 (stereo not drawn),-119*,.,.,.,.
CCOC(=O)COc1cc([N+](=O)[O-])cc2cccnc12,29,-1,1,9,-16

# High-throughput results deposited in PubChem BioAssay by several laboratories.
